# Inconclusive results are not listed. A call without a number means that no potency is given here. More than one record can exist for a structure, and the calls need not agree. Values without a mark were called inactive. Active and inactive are the calls of the source. Calls come from the whole dose curve; as a rule, active = well fitted inhibition curve with a large enough effect in the signal ratio in the repeat runs (not every such curve was filed as active); inconclusive = weak or mixed curves, or effect the other way; inactive = no such curve, though single readings can be large or run the other way; the % refers to the signal ratio.
# Molecular target: Peroxisome proliferator-activated receptor delta (Homo sapiens) (UniProt Q03181)
# Sequence (Q03181 whole entry, looked up): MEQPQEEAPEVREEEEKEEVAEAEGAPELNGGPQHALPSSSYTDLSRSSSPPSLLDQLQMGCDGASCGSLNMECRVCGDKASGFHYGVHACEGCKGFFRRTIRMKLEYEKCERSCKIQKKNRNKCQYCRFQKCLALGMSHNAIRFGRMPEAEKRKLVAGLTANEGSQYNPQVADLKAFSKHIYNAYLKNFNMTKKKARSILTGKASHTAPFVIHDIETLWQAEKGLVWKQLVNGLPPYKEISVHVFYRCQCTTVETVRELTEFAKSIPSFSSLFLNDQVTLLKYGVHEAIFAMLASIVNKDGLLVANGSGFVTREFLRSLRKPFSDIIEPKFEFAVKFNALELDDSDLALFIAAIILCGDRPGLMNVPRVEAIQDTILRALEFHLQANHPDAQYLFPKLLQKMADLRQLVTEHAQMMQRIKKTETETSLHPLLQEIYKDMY
# Test: qHTS assay to identify small molecule antagonists of the peroxisome proliferator-activated receptor delta (PPARd) signaling pathway (AID 743215);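 note: cells stimulated with agonist L165041 at 300 nM final during compound exposure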; note: potency is the fitted concentration of half-maximal effect
# Conditions: HEK293H PPARd-UAS-bla, beta-lactamase FRET ratio, antagonist, 17 h; series mostly up to 62 µM; ratio activity, negative = inhibition: at the top concentration
# Method in brief: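 Inhibition of L165041-driven (300 nM final) PPARd signaling is scored in HEK293H UAS-bla cells. Exposure lasts 17 h at 37 C; beta-lactamase activity is then read by FRET substrate fluorescence after 2 h at room temperature.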
SMILES,"ratio activity, negative = inhibition",Potency
O=c1n(Cl)c(=O)n(Cl)c(=O)n1Cl,0.0869%,
Oc1ccccc1Cl,-7.44%,
O=C1CCCN1,,inactive
Clc1ccc(Cl)cc1,,inactive
O=c1[nH]c(=O)[nH]c(=O)[nH]1,,inactive
CNC(=O)Oc1ccccc1OC(C)C,,inactive
CCOC(=O)c1ccccc1C(=O)OCC,-6.05% [at 80.4 µM],
C1CC2OC2CC1C1CO1 (centres undefined),,inactive
COC(=O)NC(=S)Nc1ccccc1NC(=S)NC(=O)OC,,inactive
COC(=O)c1ccccc1N,,inactive
Cc1ccc(N)cc1N,,inactive
O=[N+]([O-])c1ccccc1,,inactive
O=NN1CCCC1,,inactive
CN(C)CCO,7.63%,
CCC[CH2][Sn]([Cl])([Cl])[Cl],-8.34%,
C#CCN(C)[C@H](C)Cc1ccccc1,,inactive

SMILES,"ratio activity, negative = inhibition",Potency
CC(C)NC(=O)N1CC(=O)N(c2cc(Cl)cc(Cl)c2)C1=O,,inactive
c1ccc(-c2ccccc2)cc1,,inactive
Cc1cc(Cl)ccc1O,,inactive
CCC[N+](=O)[O-],,inactive
Cc1ccc([N+](=O)[O-])cc1C,,inactive
C=CC(N)=O,,inactive
C=CCO,,inactive
CC1OC(C)OC(C)O1 (centres undefined),,inactive
C[C@]12CC[C@H]3[C@@H](CC[C@@]45O[C@@H]4C(O)=C(C#N)C[C@]35C)[C@@H]1CC[C@@H]2O,,inactive
O=S(=O)(c1ccc(Cl)cc1)c1cc(Cl)c(Cl)cc1Cl,,inactive
Nc1ccc(Br)cc1,,inactive
COc1ccc2c3c1O[C@H]1[C@@H](O)C=C[C@H]4[C@@H](C2)N(C)CC[C@@]341,,42.6 µM (active)
O=[N+]([O-])c1ccc(Oc2ccc(Cl)cc2Cl)cc1,,inactive
CC(C)(C)OOC(C)(C)C,,inactive
Cc1ccccc1O,-1.04%,

# Molecular target: Bile acid receptor (Homo sapiens) (UniProt Q96RI1)
# Sequence (Q96RI1 whole entry, looked up): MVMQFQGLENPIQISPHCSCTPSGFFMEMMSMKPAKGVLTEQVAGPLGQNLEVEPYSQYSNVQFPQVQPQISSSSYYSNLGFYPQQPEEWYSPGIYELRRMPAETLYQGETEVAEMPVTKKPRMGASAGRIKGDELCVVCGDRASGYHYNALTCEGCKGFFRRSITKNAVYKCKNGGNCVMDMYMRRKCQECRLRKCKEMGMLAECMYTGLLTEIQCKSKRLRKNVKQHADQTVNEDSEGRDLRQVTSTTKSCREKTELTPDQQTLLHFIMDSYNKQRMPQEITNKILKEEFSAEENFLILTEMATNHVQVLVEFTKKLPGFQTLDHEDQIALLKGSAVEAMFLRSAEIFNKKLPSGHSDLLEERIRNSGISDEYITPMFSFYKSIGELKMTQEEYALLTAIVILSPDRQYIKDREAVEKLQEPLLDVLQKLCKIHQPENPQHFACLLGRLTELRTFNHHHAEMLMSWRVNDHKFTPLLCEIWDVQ
# Test: qHTS assay to identify small molecule antagonists of the farnesoid-X-receptor (FXR) signaling pathway (AID 743217)
# Conditions: HEK293T FXR-UAS-bla, beta-lactamase ratio, CDCA-stimulated, 16 h; series mostly up to 62.6 µM; activity change, negative = inhibition: at the top concentration
# Method in brief: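 Antagonist mode against 50 uM (final) chenodeoxycholic acid stimulation in FXR-bla HEK 293T cells, 16 h at 37 °C. Inhibition detected as reduced beta-lactamase activity via LiveBLAzer B/G FRET fluorescence after 2 h at room temperature.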
SMILES,outcome,"activity change, negative = inhibition"
COC(=O)c1ccccc1C(=O)OC,inactive,
O=C1CCCN1,inactive,
C1CC2OC2CC1C1CO1 (centres undefined),inactive,
COC(=O)NC(=S)Nc1ccccc1NC(=S)NC(=O)OC,inactive,
Cc1ccc(N)cc1N,inactive,
[O-][Cl+2]([O-])O,inactive,
O=NN1CCCC1,inactive,
O=NN1CCCCCCC1,inactive,
CCC[CH2][Sn]([Cl])([Cl])[Cl],,0.025% [at 81.1 µM]
c1ccc(-c2ccccc2)cc1,inactive,
Cc1cc(Cl)ccc1O,,4.45%
CCC[N+](=O)[O-],inactive,
Cc1ccc([N+](=O)[O-])cc1C,inactive,
CC1OC(C)OC(C)O1 (centres undefined),inactive,
O=S(=O)(c1ccc(Cl)cc1)c1cc(Cl)c(Cl)cc1Cl,inactive,
Nc1ccc(Br)cc1,,2.43%
COc1ccc2c3c1O[C@H]1[C@@H](O)C=C[C@H]4[C@@H](C2)N(C)CC[C@@]341,,-0.601% [at 81.1 µM]
CC(C)(C)OOC(C)(C)C,,0.667%

# — PubChem BioAssay (Tox21)
